# HT1080 IDH1KD tx: qHTS for induction of synthetic lethality in tumor cells producing 2HG: qHTS for the HT-1080-IDH1KD cell line; HT-1080 IDH1 knockdown viability, ATP luminescence, 48 h; Potency, µM (top dose mostly 46.1 µM), for the others: top-dose activity, negative = toxicity, usual class: cytotoxic; 2% of 360,000 active;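 further: potency means the concentration at half of the fitted maximal effect; 0% = DMSO wells and -100% = cell-free medium wells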
#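 In this qHTS, HT-1080 cells depleted of IDH1 are exposed for 48 h at 37 °C to compound titrations. Toxicity is scored from CellTiter-Glo luminescence, with DMSO as full viability and medium alone as none.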
# TDP1 cell CPT: qHTS for Inhibitors of human tyrosyl-DNA phosphodiesterase 1 (TDP1): qHTS in cells in presence of CPT. 12% of 420,000 active. Potency, µM (titrated, usually from 46.2 µM), without a hit: at the top dose activity change, negative = growth inhibition, usual class: inhibitors. chicken DT40 Tdp1-/-;hTDP1 cells + 20 nM CPT, ATP luminescence, 48 h; further: potency means the concentration at half of the fitted maximal effect; nearly all actives have a fitted effect of over 55% in size
#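 Cell growth measured by CellTiter-Glo luminescence after a minimum 48 h, 37 C compound exposure with 20 nM CPT in Tdp1-knockout DT40 cells stably expressing hTDP1, seeded 400/well; qHTS titration format.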
# HT1080-NT tox: qHTS for induction of synthetic lethality in tumor cells producing 2HG: qHTS for the HT-1080-NT fibrosarcoma cell line; Potency, µM (highest dose often 46.1 µM), for the others: at the top dose activity, negative = less viability, actives largely listed as cytotoxic; HT-1080-NT fibrosarcoma viability, CellTiter-Glo ATP luminescence, 48 h; 1.6% of 360,000 active; AID 686970, 2013;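 further: NT is the 2HG producing partner of a matched IDH1 knockdown line; potency means the concentration at half of the fitted maximal effect; 0% = DMSO-treated cells and -100% = media-only wells without cells; nearly all actives have a fitted effect of over 55% in size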
#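 HT-1080-NT fibrosarcoma cells (2HG-overproducing), 750 cells/well in RPMI with 5% FBS, dosed after 2 h and incubated 48 h at 37C. CellTiter-Glo luminescence normalized to DMSO and no-cell wells; concentration-response curves fitted and classed.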
# TDP1 cell noCPT: qHTS for Inhibitors of human tyrosyl-DNA phosphodiesterase 1 (TDP1): qHTS in cells in absence of CPT | DT40 Tdp1-/- hTDP1 cells, no CPT, ATP luminescence, 48 h | Potency, µM (top dose mostly 46.2 µM), without a hit: top-dose activity change, negative = growth inhibition, actives largely listed as inhibitors | 15% of 420,000 active; further: potency means the concentration at half of the fitted maximal effect; nearly all actives have a fitted effect of over 55% in size
#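 A cellular qHTS used chicken DT40 cells lacking endogenous Tdp1 but carrying stably transfected human TDP1. Compounds were applied without camptothecin, and cell growth kinetics were judged by ATP-dependent luminescence after ≥48 hr.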
# IL-1B inflam inh: qHTS for Inhibitors of Inflammasome Signaling: IL-1-beta AlphaLISA Primary Screen. 4.7% of 360,000 active. activity change, % at 57.5 µM. THP-1 LPS/ATP IL-1B secretion, AlphaLISA, 16 h; active compounds read low. AID 743279, 2014; in the data active means activity change below about -50%; inconclusive means mostly about -30% to -49%
#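 THP-1 cells pretreated 1 hr with compounds (up to 57.5 uM final), then stimulated with LPS (250 ng/mL final) plus ATP (1.25 mM final); secreted IL-1B measured by AlphaLISA after 16 hr, decreased signal indicating inhibition.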
# 12-LOX inh: Primary qHTS assay for inhibitors of human arachidonate 12S-lipoxygenase (ALOX12): Round 2; Polyunsaturated fatty acid lipoxygenase ALOX12 (Homo sapiens), P18054; purified 12hLO, xylenol orange hydroperoxide absorbance; Potency, µM (titrated, usually from 108 µM), inactives show top-dose activity change, negative = inhibition, usual class: inhibitors; 1.1% of 580,000 active; further: potency means the concentration at half of the fitted maximal effect
# Target sequence (P18054 whole entry, looked up): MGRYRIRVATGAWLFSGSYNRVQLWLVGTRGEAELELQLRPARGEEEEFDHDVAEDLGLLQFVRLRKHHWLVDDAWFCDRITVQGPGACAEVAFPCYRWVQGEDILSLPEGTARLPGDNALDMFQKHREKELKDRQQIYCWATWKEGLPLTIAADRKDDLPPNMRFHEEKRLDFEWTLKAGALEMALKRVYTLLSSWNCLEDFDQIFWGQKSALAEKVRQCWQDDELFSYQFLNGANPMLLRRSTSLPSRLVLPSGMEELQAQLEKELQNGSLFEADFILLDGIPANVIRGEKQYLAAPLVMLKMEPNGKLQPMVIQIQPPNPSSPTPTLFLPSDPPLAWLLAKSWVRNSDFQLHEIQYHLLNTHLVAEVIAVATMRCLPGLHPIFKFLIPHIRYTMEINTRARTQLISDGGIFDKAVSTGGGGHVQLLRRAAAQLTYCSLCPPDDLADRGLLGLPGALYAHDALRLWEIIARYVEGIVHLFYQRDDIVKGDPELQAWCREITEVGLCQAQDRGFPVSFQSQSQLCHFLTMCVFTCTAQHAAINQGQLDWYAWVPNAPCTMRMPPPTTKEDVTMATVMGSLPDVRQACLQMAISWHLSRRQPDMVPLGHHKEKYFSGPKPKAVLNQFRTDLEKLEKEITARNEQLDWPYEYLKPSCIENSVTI
#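 Purified human 12hLO at 150 nM in 25 mM Hepes, 0.01% Triton X-100, pH 7.0, preincubated 15 min at room temperature with compound. Reaction started with 40 uM arachidonic acid, 30 min at room temperature. Hydroperoxide measured by Fe-xylenol orange, 573/405 nm absorbance ratio.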
# * hit, by the source's call; ? = inconclusive; nt = no result shown; [ ] = remark or other dose. The sample as a whole holds a higher share of hits than the screen did. Unless noted, the call rests on the fitted dose curve; in most records, active means well fitted curve in the direction sought with a large enough effect; inconclusive means small, poorly fitted or top-dose-only effect, or another doubt; inactive means no such curve, though single readings can be large; an effect the other way counts as inactive or inconclusive. Unless noted, on the % scale 0 is the no-effect control and ±100 the full control effect.
SMILES,HT1080 IDH1KD tx,TDP1 cell CPT,HT1080-NT tox,TDP1 cell noCPT,IL-1B inflam inh,12-LOX inh
O=C(COc1ccc(Br)cc1Br)NC1CCCC1,-14%,4.1µM*,?,?,-22,-3%
Cc1ccc(CCNC(=O)c2cc3c(=O)n(C)c4ccccc4c3n2C)cc1,nt,?,nt,?,nt,-10%
CC(C)C[C@H]1CN([C@@H](Cc2ccc(O)cc2)CN2CCC[C@@H]2CN2C(=S)NC[C@@H]2Cc2ccccc2)C(=S)N1CC1CCCCC1,-18%,16µM*,-24%,16µM*,-22,?
Cc1cccc(Cl)c1NC(=O)N1CCN(c2ccnc3cc(Cl)ccc23)CC1,-18%,?,-2%,13µM*,-11,0%
O=C(C=Cc1ccccc1)c1cccs1,-16%,18µM*,7%,16µM*,-20,-10%
CC(=O)Nc1nonc1-c1nnc(SCC(=O)Nc2c(C)cccc2C)n1-c1ccccc1,nt,?,nt,-29%,nt,-21%
O=C(NCCc1cccc(F)c1)C1CC(=O)N(c2n[nH]c3cccc(F)c23)C1 (stereo not drawn),nt,nt,nt,nt,nt,28%
CCCNC1=C(C)C(=O)CC1,20%,-2%,19%,2%,12,0%
CC1=NN(C(N)=S)C(=O)C1N=Nc1cccc(C)c1 (stereo not drawn),7%,3.3µM*,7%,5.8µM*,5,-12%
CCCOC(=O)c1ccc(Oc2c(-c3ccc(OCC)cc3O)n[nH]c2C)cc1,?,16µM*,?,18µM*,-102*,?
Cc1cc(C)cc(S(=O)(=O)c2cn(C)c3cc(N4CCCC4)c(F)cc3c2=O)c1,nt,-3%,nt,5%,nt,-13%
COc1ccc2[nH]cc(CCNc3ncnc4ccc(-c5cccnc5)cc34)c2c1,nt,15µM*,nt,23µM*,nt,-7%
CSc1ncc2c(=O)[nH]c(-c3ccccc3)nc2n1,?,2%,?,-10%,-74*,19%
CCOc1ccc(NC(=O)c2cc3n(n2)C(C(F)(F)F)CC(c2ccco2)N3)cc1 (stereo not drawn),-19%,-18%,-19%,-27%,-10,4%
COCCNC(=O)CN1C(=O)NC2(CCOc3ccccc32)C1=O (stereo not drawn),-4%,-7%,-1%,0%,-7,-1%
COc1ccccc1CNC(=O)c1cc(-c2cc(F)ccc2OC(C)C)n[nH]1,2%,16µM*,8%,21µM*,-8,-8%
COc1ccc2nc(/N=C(\N)NC(=O)C(C)(C)C)nc(C)c2c1,-1%,-18%,4%,?,?,-8%
COc1ccc(Cl)cc1NC(=O)c1c(NCc2ccc(C)o2)sc2c1CCCCC2,nt,9.2µM*,nt,15µM*,nt,?
COc1cccc(NCc2cc(=O)oc3cc(-c4ccccc4)c(O)cc23)c1,-28%,?,-18%,18µM*,?,7%
COc1ccc(OCCOCCN2CCN(C)CC2)cc1,2%,-1%,1%,-16%,6,?
COc1nc(OC)nc(Oc2ccc(Cl)cc2[N+](=O)[O-])n1,-4%,1%,7%,-1%,-3,18%
Cc1cc(C=C(C#N)C#N)c(C)n1-c1ccncc1,nt,nt,nt,nt,nt,-41%
COc1cccc(C(=O)N2C(C(=O)NC(C)C)COC23CCN(C(=O)c2ccc(F)cc2)CC3)c1 (stereo not drawn),nt,nt,nt,nt,nt,32%
N#Cc1cc(-c2ccccc2)cnc1Sc1ccccc1,4%,-20%,13%,0%,-18,1%
CCOCCCNC(=S)N1CCCN(c2nc3cc(C)ccc3cc2C#N)CC1,7%,-9%,?,3%,12,-9%
CCc1ccc2c(c1)cc(CN(C(=S)Nc1cccc(C)c1)C1CC1)c1nnnn12,4%,?,-16%,?,5,1%
CCN(CC)S(=O)(=O)c1ccc(NC(=O)CCc2c(C)nc3cc(-c4ccc(Cl)cc4)nn3c2C)cc1,nt,4.6µM*,nt,3.7µM*,nt,-24%
O=C(COC(=O)c1nc(-c2ccccc2)n(-c2ccccc2)n1)Nc1cccc(Cl)c1,nt,nt,nt,nt,nt,-1%

# Compound activity: PubChem, National Center for Advancing Translational Sciences (NCATS)
